eIF4H FP inh: inhibitors of RNA binding by human eIF4H; AID 2012; Q15056; eIF4H fluorescence polarization binding assay; actives 0.94% (n = 290,000); inhibition, % at 35 µM;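 also: calls also rest on retests at 20 µM and on dose response follow-up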
APOBEC3G inh: APOBEC3G (human) deaminase inhibition; recombinant A3G, ssDNA deamination FAM/TAMRA fluorescence; AID 493012; inhibition, % at 20 µM; actives 0.28% (n = 330,000);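 active = inhibition of at least 40% at 20 µM, with no more than 30% in the related APOBEC3A deaminase screen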
PHOSPHO1 block: inhibitors of human PHOSPHO1 phosphatase; Q8TCT1; recombinant PHOSPHO1, absorbance phosphatase assay; inhibition, % at 13.3 µM; actives 1.1% (n = 290,000); AID 1565; in the data active = inhibition above about 60%
PABP1 MLLE inh: inhibitors of microRNA-mediated deadenylation, human PABP1 MLLE binding | inhibition, % at 20 µM | P11940 | actives 0.36% (n = 360,000) | GST-MLLE / FITC-PAM2 fluorescence polarization; in the data active = inhibition above about 35%, passing the limit was not always enough
Target sequence (P11940 whole entry, looked up): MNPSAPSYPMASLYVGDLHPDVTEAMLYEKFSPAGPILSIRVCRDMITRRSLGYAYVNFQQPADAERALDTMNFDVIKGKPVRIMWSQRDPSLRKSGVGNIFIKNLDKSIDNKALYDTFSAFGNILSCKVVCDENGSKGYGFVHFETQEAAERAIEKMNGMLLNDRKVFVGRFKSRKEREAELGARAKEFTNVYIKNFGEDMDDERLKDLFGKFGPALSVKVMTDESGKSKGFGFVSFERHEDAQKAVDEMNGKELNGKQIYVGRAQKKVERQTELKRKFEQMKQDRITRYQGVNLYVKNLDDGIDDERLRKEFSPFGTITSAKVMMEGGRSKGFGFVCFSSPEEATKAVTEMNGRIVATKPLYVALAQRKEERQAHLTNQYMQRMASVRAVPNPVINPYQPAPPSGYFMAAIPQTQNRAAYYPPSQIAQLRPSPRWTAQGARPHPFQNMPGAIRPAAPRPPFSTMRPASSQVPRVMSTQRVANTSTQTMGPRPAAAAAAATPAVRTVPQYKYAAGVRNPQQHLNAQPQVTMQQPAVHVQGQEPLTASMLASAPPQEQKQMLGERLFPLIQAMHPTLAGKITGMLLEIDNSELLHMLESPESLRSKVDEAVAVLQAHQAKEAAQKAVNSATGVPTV
APOBEC3A inh: human APOBEC3A DNA deaminase inhibition | inhibition, % at 20 µM | recombinant A3A, FAM/TAMRA ssDNA deamination fluorescence | P31941 | actives 0.41% (n = 330,000);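 active = at least 40% inhibition at 20 µM here, with at most 30% in a related deaminase screen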
PABP polyA inh: PABP-poly(A) binding inhibition. actives 1% (n = 290,000). PABP-poly(A) RNA binding, fluorescence polarization. calls only at 35 µM. P11940. AID 2014;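 also: calls also rest on retests at 20 µM and on dose response follow-up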
Large screens that a line does not name were inactive. Shown are actives, neighbours in structure and some others; about 2.6% of the full set was active somewhere. Unless noted, no rule for the calls is given here.

O=C(COc1ccc2c(c1)oc(=O)c1ccccc12)NCCCN1CCOCC1	none
CCn1c(SCC(=O)n2c(C)c(C)c3ccccc32)nnc1-c1ccco1	none
Cc1ccc(C)c(NS(=O)(=O)c2ccc3[nH]c(=O)oc3c2)c1	eIF4H FP inh inconclusive, PABP polyA inh active
CC1CCN(c2ccc(NC(=S)NC(=O)c3ccco3)cc2)CC1	none
CN(CC(=O)Nc1ccccc1C(F)(F)F)C(=O)CC1OC(=O)c2ccccc21 (stereo unspecified)	none
c1ccc(COC2CCCN(Cc3nc(-c4cccs4)no3)C2)nc1 (stereo unspecified)	PABP1 MLLE inh 40
Cc1cc(C)nc(SCC(=O)O)n1	none
OCc1c(Cl)nc2ccccn12	PABP polyA inh active
Nc1cccc2nc3ccccc3cc12	none
S=c1[nH]nc(-c2ccccc2)n1Cc1ccccc1	PHOSPHO1 block 104.8
CC(=O)NC(CC(=O)NC1CCCCC1)c1ccccc1 (stereo unspecified)	none
Nc1ccc2ncccc2c1N	eIF4H FP inh 87, PABP polyA inh active (no result: APOBEC3G inh, APOBEC3A inh)
COc1ccc(OC)c(/C=N/NC(=O)C(O)c2ccccc2)c1 (stereo unspecified)	none
CCOc1ccc(/C=C/C(=O)c2ccccc2)cc1	none
CCOC(=O)c1sc(NC(=O)/C=C/c2cnn(CC)c2C)c(C(=O)OCC)c1C	PHOSPHO1 block 70
NC(=O)c1sc2nc(-c3ccco3)ccc2c1N	eIF4H FP inh 91.9, PABP polyA inh active
CCOC(=O)c1ccc2[nH]c3c(c2c1)CN(C)CC3	none
O=C(Nc1ccccc1Cc1ccccc1)c1ccncc1	none
O=C(NC(=S)Nc1cccc(Cl)c1N1CCCCC1)c1cccs1	none
CC(=O)c1ccc(N2CCN(C(=O)CCCn3c(=S)[nH]c4cc5c(cc4c3=O)OCO5)CC2)cc1	PHOSPHO1 block 63
O=C(O)c1cccc(-c2ccc(/C=N/n3cnnc3)o2)c1	none
Nc1c(C(=O)Nc2ccccc2F)sc2nc(-c3cccnc3)ccc12	none
CCCCn1c(O)c(/C=C/C=C/C=Nc2ccccc2)sc1=S	eIF4H FP inh 54
Cc1csc(NC(=O)CSc2ncnc3ccccc23)n1	PHOSPHO1 block 62.8
O=C(NC(=S)Nc1ccc(NC(=O)c2cccs2)cc1)c1cc2ccccc2o1	eIF4H FP inh 96, PABP polyA inh active
CC(=O)N1CCc2[nH]c3ccc(C)cc3c2C1	eIF4H FP inh inconclusive, PABP polyA inh active
O=C(CCl)N1CCN(S(=O)(=O)c2ccc3c(c2)CCC3)CC1	none (no result: eIF4H FP inh, PHOSPHO1 block, PABP polyA inh)
CCCCC1=CC2=CC(=O)C(C)(OC(=O)CC)C(=O)C2=CN1CCCCO (stereo unspecified)	PABP1 MLLE inh 45
O=C1NC(=Nc2ccc(O)cc2)S/C1=C\C=C\c1ccco1	eIF4H FP inh 83, PABP polyA inh active
O=C(O)CCNc1ccc2c(c1)OCCO2	eIF4H FP inh 83, PABP polyA inh active
O=C(CCl)c1ccc(Cc2ncc(C(F)(F)F)cc2Cl)s1	PHOSPHO1 block 77
CC1=NN(c2ccc(C)c(C)c2)C(=O)/C1=C\C=C\c1ccc([N+](=O)[O-])o1	eIF4H FP inh 92
N#Cc1ccccc1NC(=S)NC(=O)c1cccs1	none
CC1(C(=O)NCC2CC2)Cc2c(-c3ccccc3)ccnc2O1 (stereo unspecified)	none (no result: eIF4H FP inh, APOBEC3G inh, PHOSPHO1 block, APOBEC3A inh, PABP polyA inh)
CC(NC(=O)C1CCN(CCOc2ccc(Cl)cc2)CC1)c1cccc2ccccc12 (stereo unspecified)	none (no result: eIF4H FP inh, APOBEC3G inh, PHOSPHO1 block, APOBEC3A inh, PABP polyA inh)
COc1ccc(NC(=O)Nc2ccc([N+](=O)[O-])cc2)cn1	eIF4H FP inh 82, PABP1 MLLE inh 58, PABP polyA inh active
O=C(NC(=S)Nc1ccc2c(c1)OCCO2)c1ccccc1	PABP1 MLLE inh 38
Cc1cc(C)n(-c2nc(NCCO)c3c4c(sc3n2)CCCC4)n1	PHOSPHO1 block 81
O=C(Cc1ccc(NC2=NC3CS(=O)(=O)CC3S2)cc1)NCc1ccccc1 (stereo unspecified)	none
S=c1[nH]nc(COc2ccccc2)n1/N=C/C=C/c1ccccc1	none
O=C(Nc1ccc(N2CCOCC2)cc1)C1CCN(S(=O)(=O)c2ccc3c(c2)OCCO3)CC1	none
CCOC(=O)C1=C(C)N=c2s/c(=C/c3ccco3)c(=O)n2C1c1cccc(OC)c1 (stereo unspecified)	eIF4H FP inh inconclusive, PHOSPHO1 block 66.2, PABP polyA inh inconclusive (no result: PABP1 MLLE inh)
Oc1c(C=Nc2ccccc2Cl)[nH]c2ccccc12	PHOSPHO1 block 63, PABP1 MLLE inh 43
Cc1cc(C)cc(-n2cccc2/C=C2/C(=N)N3C(=NC2=O)SN=C3S(C)(=O)=O)c1	eIF4H FP inh 29, PABP polyA inh active
O=C(COc1ccc2c3c(c(=O)oc2c1)CCC3)NCCCN1CCOCC1	PHOSPHO1 block 62
Cc1cc(C)nc(SCC(=O)Nc2ccccc2[N+](=O)[O-])n1	none
CCOC(=O)/C=C1\SCC(=O)N1CC(O)CN1C(=O)CS/C1=C\C(=O)OCC	eIF4H FP inh inconclusive, PABP polyA inh active
CCSCCOC(=O)C1=C(C)NC2=C(C(=O)CCC2)C1c1coc2ccccc2c1=O (stereo unspecified)	PHOSPHO1 block 63
O=C(O)c1cnn2c(C(F)(F)F)cc(-c3ccco3)nc12	eIF4H FP inh 78.0, PABP polyA inh active
COC(=O)COC(=O)c1ccc(-n2nnnc2SC)cc1	none
CC1=CC(C)C(C(=O)O)C(C(=O)O)C1 (stereo unspecified)	none
CCOC(=O)c1c(NC(=O)C(Sc2ccccc2)c2ccccc2)sc(C(N)=O)c1C (stereo unspecified)	none
Nc1nnc(CC(=O)N/N=C/c2cc([N+](=O)[O-])cc(Br)c2O)s1	eIF4H FP inh 86, PABP polyA inh active
CCOc1ccccc1-c1nc(-c2cc3ccccc3nc2OC)no1	eIF4H FP inh 54
CCOC(=O)c1c(NC(=O)C(Sc2ccccc2)c2ccccc2)sc(C(=O)N(C)C)c1C (stereo unspecified)	eIF4H FP inh active, PABP polyA inh active
COCCn1c(-c2ccco2)csc1=Nc1cccnc1	PHOSPHO1 block 97.9
CCCC1CCc2c(sc(N)c2C(N)=O)C1 (stereo unspecified)	PHOSPHO1 block 95
C#CCOCCOCCOCCNc1nc(N2CCN(C(=O)Cn3cc(CCO)nn3)CC2)nc(N2CCN(C(=O)Cn3cc(CCCCN)nn3)CC2)n1	none (no result: eIF4H FP inh, APOBEC3G inh, PHOSPHO1 block, APOBEC3A inh, PABP polyA inh)
